The full list was thinned out, with hits kept by preference.
HT1080-NT tox: kills 2HG-producing HT-1080-NT fibrosarcoma cells | HT-1080-NT fibrosarcoma viability, CellTiter-Glo ATP luminescence, 48 h | Potency, µM (titrated, usually from 46.1 µM), inactives show at the highest dose activity, negative = less viability, usual class: cytotoxic | 1.6% of 360,000 active | AID 686970;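 note: NT is the 2HG producing partner of a matched IDH1 knockdown line; potency is the fitted concentration of half-maximal effect; 0% = DMSO-treated cells and -100% = media-only wells without cells; nearly all actives have a fitted effect of over 55% in size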
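Luminescent CellTiter-Glo readout after 48 hours of compound exposure at 37 degrees C defined viability of HT-1080-NT cells. Activity was normalized to DMSO wells and cell-free media wells; concentration-response curves were fitted and assigned curve classes.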
TDP1 cell noCPT: qHTS for Inhibitors of human tyrosyl-DNA phosphodiesterase 1 (TDP1): qHTS in cells in absence of CPT; 15% of 420,000 active; DT40 Tdp1-/- hTDP1 cells, no CPT, ATP luminescence, 48 h; Potency, µM (highest dose often 46.2 µM), without a hit: at the highest dose activity change, negative = growth inhibition, hits mostly inhibitors; note: potency is the fitted concentration of half-maximal effect; nearly all actives have a fitted effect of over 55% in size
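Chicken DT40 Tdp1-/- cells stably complemented with human TDP1 were seeded at 400 cells/well with DMSO in place of 20 nM camptothecin. After compound pinning, cells grew at least 48 hr at 37 °C; viability read by CellTiter-Glo luminescence.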
HT1080 IDH1KD tx: kills HT-1080 cells with IDH1 knockdown; HT-1080 IDH1 knockdown viability, ATP luminescence, 48 h; Potency, µM (top dose mostly 46.1 µM), inactives show at the highest dose activity, negative = toxicity, hits mostly cytotoxic; 2% of 360,000 active; AID 686971;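 note: potency is the fitted concentration of half-maximal effect; 0% = DMSO wells and -100% = cell-free medium wells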
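In this qHTS, HT-1080 cells depleted of IDH1 are exposed for 48 h at 37 °C to compound titrations. Toxicity is scored from CellTiter-Glo luminescence, with DMSO as full viability and medium alone as none.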
IL1B secr inh: inhibitors of inflammasome signaling (IL-1 beta secretion); activity change, % at 57.5 µM; THP-1 LPS/ATP IL-1B secretion, AlphaLISA, 16 h; hits give low values; 4.7% of 360,000 active; in the data active = activity change below about -50%; inconclusive = mostly about -30% to -49%
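Secreted IL-1B measured by AlphaLISA bead assay after 16 h compound exposure of THP-1 cells; compounds (final up to 57.5 uM) added 1 h before LPS (250 ng/mL) and ATP (1.25 mM) stimulation; lower signal means less secretion.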
ALOX12 inh: blocks human arachidonate 12S-lipoxygenase; P18054; purified 12hLO, xylenol orange hydroperoxide absorbance; Potency, µM (doses to about 108 µM), for inactives: at the highest dose activity change, negative = inhibition, hits mostly inhibitors; 1.1% of 580,000 active; AID 1671190; note: potency is the fitted concentration of half-maximal effect
Target sequence (P18054 whole entry, looked up): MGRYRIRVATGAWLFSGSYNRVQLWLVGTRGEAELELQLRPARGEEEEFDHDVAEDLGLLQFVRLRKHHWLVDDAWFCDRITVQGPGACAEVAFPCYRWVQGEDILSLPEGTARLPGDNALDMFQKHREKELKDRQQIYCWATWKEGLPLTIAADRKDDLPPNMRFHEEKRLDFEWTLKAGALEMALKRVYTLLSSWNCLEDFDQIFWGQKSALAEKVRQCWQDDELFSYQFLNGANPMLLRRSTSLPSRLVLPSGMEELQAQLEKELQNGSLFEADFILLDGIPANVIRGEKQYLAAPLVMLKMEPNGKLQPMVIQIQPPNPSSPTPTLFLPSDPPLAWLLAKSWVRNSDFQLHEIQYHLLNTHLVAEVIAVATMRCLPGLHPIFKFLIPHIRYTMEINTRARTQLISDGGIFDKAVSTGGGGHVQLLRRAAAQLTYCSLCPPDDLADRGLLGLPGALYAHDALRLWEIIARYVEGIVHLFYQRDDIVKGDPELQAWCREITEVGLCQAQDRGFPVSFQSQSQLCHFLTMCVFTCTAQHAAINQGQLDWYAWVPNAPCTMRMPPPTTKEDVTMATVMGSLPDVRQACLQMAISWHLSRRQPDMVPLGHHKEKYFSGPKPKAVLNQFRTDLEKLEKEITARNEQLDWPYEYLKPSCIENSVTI
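Purified human 12hLO (150 nM final) in 25 mM Hepes, 0.01% Triton X-100, pH 7.0 was preincubated 15 min at room temperature with compound. Then 40 uM arachidonic acid was added, 30 min. Hydroperoxide was read by Fe-XO absorbance ratio 573/405 nm.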
TDP1 cell CPT: growth inhibition of DT40 Tdp1-/-;hTDP1 cells with camptothecin (screen for TDP1 inhibitors). chicken DT40 Tdp1-/-;hTDP1 cells + 20 nM CPT, ATP luminescence, 48 h. Potency, µM (series often up to 46.2 µM), without a hit: top-dose activity change, negative = growth inhibition, actives largely listed as inhibitors. 12% of 420,000 active; note: potency is the fitted concentration of half-maximal effect; nearly all actives have a fitted effect of over 55% in size
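Chicken DT40 Tdp1-/- cells complemented with human TDP1, 400 cells/well, exposed to compounds plus 20 nM camptothecin for at least 48 h at 37 C; viability read as ATP content by CellTiter-Glo luminescence.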
Numbers without * were called inactive; ? = inconclusive; · = no result given; [ ] = remark or other dose. Unless noted, calls come from the whole dose curve; as a rule, active = well fitted curve in the direction sought with a large enough effect; inconclusive = small, poorly fitted or top-dose-only effect, or another doubt; inactive = no such curve, though single readings can be large; an effect the other way counts as inactive or inconclusive. Unless noted, % is set by controls: 0 for no effect and ±100 for the full control effect.

SMILES	HT1080-NT tox	TDP1 cell noCPT	HT1080 IDH1KD tx	IL1B secr inh	ALOX12 inh	TDP1 cell CPT
CC(=O)NN1C(=O)/C(=C2/Sc3ccccc3N2C)SC1=S	5.4%	-5.6%	11.8%	18.7	0.0%	-24.7%
N#C/C(=N\Nc1ccccc1[N+](=O)[O-])C(=N)N1CCCCC1	-12.8%	5.8µM*	2.1%	1.4	?	5.8µM*
O=C(Cc1ccc(-c2ccccc2)cc1)Oc1ccc(Cl)c2ccccc12	·	·	·	·	-16.3%	·
OC(CN1CCCCC1)Cn1c(C(F)(F)F)nc2ccccc21 (configuration not stated)	13.9%	11.6%	15.8%	8.2	50.5%	-0.8%
C[C@@H]1COC(=O)[C@H](CC(=O)OC(C)(C)C)C/C=C\C[C@@H](CC(=O)N[C@H](CO)Cc2ccccc2)C(=O)N1	4.6%	-2.5%	2.6%	22.0	8.1%	-1.5%
CSc1ccc(-c2nc3cccc(C)n3c2Nc2ccc(Cl)cc2)cc1	·	7.31µM*	·	·	-36.8%	9.2µM*
O=C(Nc1ccccc1)C1Cc2c(-c3ccccc3Oc3ccccc3)ccnc2O1 (configuration not stated)	?	?	?	-56.8*	?	?
COc1ccccc1CNC(=O)CCc1nc2ccccc2c(=O)[nH]1	-0.8%	-26.4%	8.7%	12.1	-16.7%	-14.3%
Cc1c(CCC(=O)N[C@@H](C)C(=O)O)c(=O)oc2cc3oc4c(c3cc12)CCCC4	-6.8%	0.9%	-8.2%	9.7	0.8%	2.6%
C=C1c2nc3ccccc3n2C=C(c2ccc(C)cc2)N1c1ccccc1	20.6µM*	13µM*	18.4µM*	11.3	?	8.2µM*
COc1cc(/C=C2\SC(=S)N(CCC(=O)N3CCCCC3)C2=O)cc(OC)c1OC	-15.2%	?	?	-101.3*	-28.2%	16.4µM*
CC(C)(C)OC(=O)N(CCc1ccccc1)Cc1ccc(OCc2cccc(NC(=O)/C=C/c3ccccc3)c2)cc1	0.5%	-24.2%	3.6%	-6.6	-11.1%	-19.6%
Cn1c(=O)c2c(nc(N3CCC(Cc4ccccc4)CC3)n2CC(=O)c2ccccc2)n(C)c1=O	·	·	·	·	7.4%	·
CC1(C)N=C(N)N=C(N)N1c1cccc(CC(=O)Nc2ccccc2)c1	9.2µM*	2.59µM*	3.26µM*	-10.9	8.4%	9.2µM*
COc1ccc(/C(C)=N/NC(=O)CNC(=O)/C=C\c2ccco2)cc1	0.0%	9.2µM*	-1.5%	84.4	-9.7%	13µM*
Cc1ccc(-n2ncc3c(N4CCN(C)CC4)ncnc32)cc1Cl	·	20.6µM*	·	·	-2.6%	?
CCOc1cc(/C=C2\SC(=NC)N(C)C2=O)c(Br)cc1OC(C)=O	12.7%	20.6µM*	3.9%	15.1	27.4%	?
CN(CCCN1CCOCC1)c1cc(C2CC(N)C2)ncn1 (configuration not stated)	·	·	·	·	-0.3%	·
CCOC(=O)c1sc(NC(=O)c2ccoc2C)c(C(N)=O)c1C	6.4%	16.4µM*	-1.2%	-5.1	-3.7%	25.9µM*
COc1ccc(C(=O)c2ccccc2)c2c(O)ccc(C(=O)c3ccccc3)c12	-17.4%	16.4µM*	-28.0%	-0.2	2.0%	?
Cn1c(NCc2cccnc2)nc2cc(-c3ccc(C(=O)N4CCOCC4)cc3)sc2c1=O	-19.9%	?	-20.0%	-24.1	1.9%	?
CCN1CCN(Cc2ccc(NC(=O)c3cc(NC(=O)c4cc(-c5ccc(OC)cc5)n[nH]4)cc(OC)c3)cc2C(F)(F)F)CC1	?	4.61µM*	?	-0.1	-6.8%	?
CC(=O)c1c(C)nn(CC(O)COc2ccc3c(c2)CCC3)c1C (configuration not stated)	?	15.8µM*	-12.7%	?	1.5%[57.4 µM]	?
CC(OC(=O)c1n[nH]c(=O)c2ccccc12)C(=O)NCc1ccccc1 (configuration not stated)	·	·	·	·	-4.0%	·
Cc1ccc(F)cc1C(=O)N1CCCCC1c1cc(C(=O)NC(C)C)no1 (configuration not stated)	8.2%	-27.0%	0.8%	-55.7*	11.6%	-1.0%
SMILES	HT1080-NT tox	TDP1 cell noCPT	HT1080 IDH1KD tx	IL1B secr inh	ALOX12 inh	TDP1 cell CPT
COc1ccc2c3c(cccc13)C(=O)N(O)C2=O	?	2.06µM*	20.6µM*	-23.4	-6.8%	2.31µM*
COc1ccc(C2Nc3ccccc3S(=O)(=O)N2)cc1OC (configuration not stated)	·	·	·	·	-72.5%	·
Cc1ccc(C)c(N2CCN(C(=O)c3ccc4c(c3)c(C)c(C)n4C)CC2)c1	?	16.4µM*	?	3.0	-1.7%	23.1µM*
COc1ccc(OCC(=O)N2CCN(c3cccc(Cl)c3)CC2)cc1	-0.7%	?	-2.3%	-5.2	14.3%	?
COc1cc2c(cc1OC)-c1c(c(C(=O)NCCN(C)C)nn1-c1ccc(C)cc1)C2	·	·	·	·	0.0%	·
NCC(c1ccc(Cl)cc1Cl)c1c[nH]c2ccccc12 (configuration not stated)	?	23.1µM*	?	-87.6*	?	18.4µM*
CCC(C)n1c(SCc2ccc([N+](=O)[O-])cc2)nc2ccsc2c1=O (configuration not stated)	-14.5%	20.6µM*	-11.5%	?	6.0%	23.1µM*
CC(C)C[C@H]1CN([C@@H](Cc2ccc(O)cc2)CN2CCC[C@@H]2CN2C(=O)C(=O)NC[C@@H]2Cc2ccccc2)C(=O)C(=O)N1CC1CCCCCC1	?	?	?	?	-8.3%	?
COCCN1CCCC2(CCN(C(=O)c3ccc(F)c(Cl)c3)C2)C1=O (configuration not stated)	·	·	·	·	2.1%	·
CN1CCN(CCCNC(=O)c2cc3c(=O)n(C)c4ccccc4c3s2)CC1	?	11.6µM*	-28.5%	-81.3*	15.1%	8.2µM*
CC(=O)OCc1c(-c2ccccc2)c2cc([N+](=O)[O-])ccc2n1C	-19.4%	1.84µM*	-27.8%	25.5	0.1%	3.66µM*
Cc1cc(C)n(-c2cccc(C(=O)NCC3Cc4cccc(-c5ccccn5)c4O3)c2)n1 (configuration not stated)	·	11.6µM*	·	·	7.2%	?
